According to PubChem BioAssay AID1159614 (National Center for Advancing Translational Sciences (NCATS), 2016):
In all, about 45,000 compounds went through this assay and about 65 (0.1%) were called active. The sample holds actives, similar compounds and a random draw of the others, so the mix is not that of the screen. The call rests on the fitted dose curve; in most records, active means well fitted activation curve with a large enough effect; inconclusive means small, poorly fitted or top-dose-only effect; inactive means no such curve, though single readings can be large or run the other way.

target: Galactocerebrosidase (Homo sapiens) (UniProt P54803); assay: A Novel Cell-Based Assay to Identify Small Molecules for B -Galactocerebrosidase; conditions: 145M-Twi-hGALC-G270D cells (Twitcher mouse brain line with human GALC G270D), HMU-beta-Gal fluorescence, 48 h; series mostly up to 57.5 µM; activation: at the top concentration; further: 0% is about no effect; nearly all actives have a fitted effect of over 65% in size
Sequence (P54803 whole entry G286D): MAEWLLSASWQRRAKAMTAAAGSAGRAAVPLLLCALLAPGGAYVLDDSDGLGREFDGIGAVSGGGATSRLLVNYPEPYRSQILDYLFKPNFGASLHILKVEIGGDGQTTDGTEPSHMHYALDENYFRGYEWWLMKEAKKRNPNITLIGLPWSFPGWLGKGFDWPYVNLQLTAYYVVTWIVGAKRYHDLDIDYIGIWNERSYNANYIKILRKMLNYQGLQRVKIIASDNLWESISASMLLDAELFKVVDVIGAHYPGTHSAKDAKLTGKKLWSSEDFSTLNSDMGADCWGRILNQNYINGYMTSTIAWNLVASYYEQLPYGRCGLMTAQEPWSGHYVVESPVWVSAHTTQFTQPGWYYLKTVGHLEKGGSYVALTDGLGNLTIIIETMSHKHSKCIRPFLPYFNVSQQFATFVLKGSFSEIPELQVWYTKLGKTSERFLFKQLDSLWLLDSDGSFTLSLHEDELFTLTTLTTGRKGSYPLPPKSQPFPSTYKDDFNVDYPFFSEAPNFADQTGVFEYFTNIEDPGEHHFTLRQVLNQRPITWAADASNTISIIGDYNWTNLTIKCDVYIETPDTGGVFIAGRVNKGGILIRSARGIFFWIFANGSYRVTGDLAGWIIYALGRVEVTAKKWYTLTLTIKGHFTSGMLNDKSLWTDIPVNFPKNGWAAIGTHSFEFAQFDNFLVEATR
From the text: Lysosomal storage diseases (LSDs) are caused by genetic mutations in genes encoding proteins important for normal lysosomal function. Globoid cell leukodystrophy (GLD), mostly known as Krabbe disease, is a prototype of the neurological LSDs caused by deficiency of beta-galactocerebrosidase (GALC). In brain specimens of GLD patients, psychosine levels are substantially elevated. At elevated concentrations, psychosine becomes cytotoxic to neuronal cells, particularly to oligodendrocytes (OLG), neural cells responsible for myelin formation. Therefore, the biochemical disturbances in GLD are manifested by different degrees of brain demyelination resulting in a broad spectrum of neurological manifestations. Most of the FDA-approved therapies are based on enzyme replacement therapeutic (ERT) agents, which treat non-neurological symptoms of Gaucher disease, Fabry disease, few mucopolysaccharidoses and Pompe disease. Unfortunately, in GLD, a primarily neurological LSD, ERT agents, as large molecular weight molecules unable to cross the blood-brain barrier, which makes this an inefficacious therapeutic approach. In GLD, increasing the residual GALC activity just above the critical threshold (~10% of wild type enzymatic activity), the cytotoxic levels of psychosine will be reduced, avoiding the OLGs apoptosis and the subsequent demyelination process. This will translate in disease stabilization and amelioration of GLD patient symptoms.
A cell-based assay in 1,536-well plate format was developed to implement a quantitative high-throughput screening (qHTS) assay using GLD-disease relevant cells to identify small molecules that produce enhancements of the residual enzymatic activity levels of mutants GALC found and prevalent in GLD patients. Compounds that are active may therefore have some therapeutic application for GLD. After the treatment of live cells for a determined period, using a fluorescent GALC specific substrate, the mutant residual GALC activity is measured. This cell-based qTHS assay was used to screen part of the MLPCN library for small molecule able to increase the mutant GALC enzymatic activity. In this assay, increased fluorescent signal corresponds to enhanced levels of mutant GALC residual enzymatic activity. Activation is the desired outcome for this assay.
NIH Chemical Genomics Center [NCGC]
NIH Molecular Libraries Probe Centers Network [MLPCN]
Assay Submitter (PI): Gustavo Maegawa MD,PhD, University of Florida, Gainesville, FL
2)#Two cell lines were established for the assay: 145M-Twi-hGALC-G270D (brain-derived Twitcher cell line stably expressing human GALC-G270D) and 145M-Twi-hGALC-WT (same 145M-Twi stably expressing human GALC wild type). The Twitcher is the murine C57B/6 model for GLD with naturally occurring homozygous nonsense GALC mutation. The 145M-Twi cell line was established at Maegawa lab (Ribbens J et al 2014).
a.#Media: DMEM/F12 (1:1) with 10% fetal bovine-serum (FBS) with penicillin/streptomycin (PS-1X - 100 I.U./mL of penicillin+100 ug/mL of streptomycin).
b.#The 6-Hexadecanoylamino-4-methylumbelliferyl-b-D-galactoside (HMU-B-gal) substrate was prepared as per Wiederschain et al 1992. Using 20-mL borosilicate tubes, 2.20 mg of HMU-b-Gal was added in each tube to prepare substrate-film with a final air-nitrogen stream evaporation to remove all diluent solvents.
c.#The HMUb-Gal substrate buffer consists of 0.2 M Na2HPO4 (sodium phosphate dibasic)/ 0.1 M Citric Acid with the pH adjusted to 5.2 using HCl. Sodium Azide at 0.02% and Sodium Taurocholate (NaTC) at 1 mg/mL were added to this substrate buffer.
d.#The HMU-b-Gal stopping buffer consist of 0.5 M NaHCO3 (sodium bicarbonate) /0.5 M Na2CO3 (sodium carbonate). […] Triton X-100 at 0.25% was added.
4)#Preparation of HMU-b-Gal substrate tubes
Adding 18.6 mL of the HMUb-Gal substrate buffer to each 20-mL tube (2.20 mg of HMU-b-Gal) will reach a concentration of 0.2 mM. Vortex well the tube until the solution is fully homogenized (clear cloudy solution). […]

activation, inactive:
O=C(CCS(=O)(=O)c1ccc2c(c1)NC(=O)CO2)Nc1cccc(C(F)(F)F)c1 -4.39%, CCOc1ccc(Nc2nc3c(S(=O)(=O)c4cccc(Cl)c4)nnn3c3ccsc23)cc1 -14.5%, COc1ccc(-c2cc(-c3ccc(F)cc3)nc3c2COc2ccccc2-3)cc1 -7.39%, Cc1ccc(-n2ncc3c(=O)n(Cc4cccc(C(F)(F)F)c4)cnc32)cc1C -13.3%, Cc1ccc(CCNC(=O)C2CCN(c3nnc(-n4cccc4CNc4ccc(C)cc4)s3)CC2)cc1 6.11%, Cc1ccccc1C(=O)Nc1nnc(S(=O)(=O)N(C)c2ccc(Cl)cc2)s1 6.13%, CCOc1ccc(N(C)S(=O)(=O)c2cc(-c3cnc(C)o3)ccc2OC)cc1 -2.93%, Cc1ccc(Cn2c(CCCNC(=O)C3CCCCC3)nc3ccccc32)cc1 -11.3%, COc1ccc(-c2cn3nc(N4CCCC(C(=O)NCCCOC(C)C)C4)sc3n2)cc1 (centres undefined) -13.8%, CCOC(=O)c1c(C)n(S(=O)(=O)c2ccc(C)cc2C)c2ccc(NS(=O)(=O)c3ccc(C)cc3C)cc12 -2.18%, Cc1ccc(-c2nnc3c4ccccc4c(C)nn23)cc1NC(=O)c1cccc(Br)c1 -7.24%, COc1ccc(-c2c(C)c3ccc(O)c(CN4CCN(C)CC4)c3oc2=O)cc1OC -9.31%, CCOc1ccccc1NC(=O)CCS(=O)(=O)c1cccc2nsnc12 2.29%, O=C(Nc1ccc(OC(F)(F)F)cc1)C1CCCN(S(=O)(=O)c2ccc(Br)s2)C1 (centres undefined) -10.7%, CCC(=O)N1c2ccccc2CC1C(=O)N1CCN(c2ccccc2)CC1 (centres undefined) 11.7%, Cc1ccc(O)c(NC(=O)c2cc(-c3ccc(F)cc3)no2)c1 -4.86%, O=C(CCCCn1c(=O)c2ccccc2n(CC(=O)Nc2cccc(C(F)(F)F)c2)c1=O)NCc1ccc2c(c1)OCO2 -1.08%, CCc1ccc2ncc3c(-c4ccc(C)cc4)nn(CC(=O)NCc4ccccc4)c3c2c1 -22.7%, COc1cccc(Cn2c(CNS(=O)(=O)c3ccc(Cl)s3)nc3cccnc32)c1 7.72%, CCOc1ccc(-c2cc3c(=O)n(CC(=O)NCc4ccc(OC)cc4)ccn3n2)cc1 -15.5%, COc1cc(NC(=O)c2nn(-c3ccc(C)cc3)c(=O)c3c2c2ccccc2n3C)cc(OC)c1OC -20.9%, CCCCOCCOC(=O)c1cccnc1 -11.9%, CCOc1ccc(N(CC)S(=O)(=O)N2CCCC(C(=O)Nc3ccc(C(C)=O)cc3)C2)cc1 (centres undefined) -18%, Cc1cccc(Nc2cc(C)nc(-n3nc(C)cc3C)n2)c1 -8.54%, CCOC(=O)c1cc2c(=O)n3ccccc3nc2n(CC2CCCO2)c1=NC(=O)c1ccccc1Br (centres undefined) -16.4%, CCCCN(CC)C(=O)c1c[nH]c2ccc(S(=O)(=O)Nc3cccc(OC)c3)cc2c1=O -12.1%, CC(C)C(=O)Nc1nc2c(s1)CC(C(C)(C)C)CC2 (centres undefined) -11%, O=C(NCc1ccccc1)c1cccc(NC(=O)N2CCSc3ncccc32)c1 -9.3%, O=C(Nc1cccc(Cl)c1)c1csnn1 -15.8%, COc1cccc(NC(=O)CCNS(=O)(=O)c2ccc3c(c2)oc(=O)n3C)c1 -7.1%, Cc1c(C(=O)N2CCCC2)oc2c1-c1nn(CC(=O)NCc3ccc(OC(C)C)cc3)cc1CC2 -10.3%, Cc1ccc2nc(COc3cccc(NC(=O)c4ccccc4Cl)c3)cc(=O)n2c1 -12.6%, COc1ccccc1/C=C/c1nc(C#N)c(NC(C)c2ccccc2)o1 (centres undefined) -13.4%, COc1ccc(OCC(=O)Nc2cccc(C(=O)OCc3cc(=O)n4nc(C)sc4n3)c2)cc1 0.413%, CCc1nccn1S(=O)(=O)c1cc(Br)ccc1Br -5.8%, CCOc1ccc(NC(=O)c2cn(C3CCCCC3)c(=O)c3c2c2ccccc2n3C)cc1 -23.7%, Cc1ccc(Cl)cc1N1CCN(C(=O)c2cnc3c(-c4ccc(F)cc4)c(C)nn3c2C)CC1 -9.19%, COc1ccc(C2C(=O)N(C3CCCCC3)CC(=O)N2Cc2ccccc2Cl)cc1OC (centres undefined) -7.68%, O=c1[nH]c2cc(Br)ccc2n2cccc12 -12.7%, COc1ccc(C2Sc3ccccc3NC3=C2C(=O)c2ccccc23)c(OC)c1OC (centres undefined) -16.7%, COc1cc(NC(=O)CCn2nc(C)cc2C)cc(OC)c1OC 0.94%, CCCCCn1c(=O)[nH]c2cc(C(=O)NCCN(C)CCCC)ccc2c1=O -11.4%, O=C(NC1CC(=O)N(c2ccccc2)C1)c1ccco1 (centres undefined) -16.5%, CCN(CC)c1nn2c(=O)c(C(=O)NCCc3ccccc3)cnc2s1 -13%, CCc1cnc2c(c1SCC(=O)c1ccccc1)c(=O)n(C)c(=O)n2C -5.57%, Cc1ccc(Oc2c(C(F)(F)F)oc3c(CN4CCCCC4)c(O)ccc3c2=O)cc1 -11.8%, Cc1ccc2c(c1)-c1c(cnn1CC(=O)Nc1ccccc1C#N)CO2 -5.88%, Cc1ccc2cccc(NC(=O)c3ccc(OC(C)C)cc3)c2n1 -11.4%, CCn1cc2nc(SCc3cccc(F)c3)n(CCc3ccccc3)c(=O)c2n1 -27.4%
